Experimental data from PubChem BioAssay (NCI).
This is part of a sample that, as a whole, favours compounds with a hit. Of some 83,000 tested, about 20% had one in any assay.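 Compound tested at a single concentration for 48 hours in 96-well plates; a percent growth value below 10 was scored as active.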 A number with no mark means an inactive call. Activity calls are given as the source filed them.

tested on: HL-60(TB) leukemia; test: NCI-60 one-dose screen, 48 h (100 = growth as untreated, 0 = no growth, -100 = all killed); details: 10 µM unless noted

Compound | growth
CCn1cc(/C=C2\Oc3cc(OCC#N)ccc3C2=O)c2cc(OC)ccc21 | -31% (active)
CCOC(=O)CSc1c([N+](=O)[O-])ncn1C | 91.4%
CCOC(=O)c1c(C)nc2c(c1N)CC(=O)N2Cc1ccc(OC)cc1 | 110%
N#Cc1c(N)nc2c(c1N)C(c1ccc(F)cc1)c1ccc(N)cc1O2 (stereo not given) | 110%
COc1cc(C(=O)c2c(-c3ccccc3)oc3c(OC)cccc23)cc(OC)c1OC | -6.56% (active)
O=C(CN(C1CCCCC1)C1CCCCC1)Nc1ccc(S(=O)(=O)c2ccc(NC(=O)CN(C3CCCCC3)C3CCCCC3)cc2)cc1 | -39.3% (active)
CNCCCOc1c(Br)cc(CCNC(=O)/C(Cc2ccc(OC)c(Br)c2)=N/O)cc1Br | 21.3%
Fc1ccc(/C=N/n2c(-c3cc(Cl)cc(Cl)c3Cl)nn(CNc3ccc(Cl)nn3)c2=S)cc1 | 90.1%
COc1ccc(C2NC(=O)c3cc4c(cc3N2)OCO4)cc1 (stereo not given) | -42% (active)
COC(=O)/C=C/C(=O)c1cc(C)cc(C)c1O | 86.6%
CCCCCCCCCCCCOB(OCCCCCCCCCCCC)OCCCCCCCCCCCC | 107%
CCN1C(=O)N(CC)C2C1NN=c1s/c(=C\c3ccccc3F)c(=O)n12 (stereo not given) | -48.1% (active)
Cc1ncc(-c2ccoc2)c(NC2CCCCCC2)n1 | 96.1%
Fc1ccc(NCc2cn(-c3ccccc3)nc2-c2ccc(OCc3ccccc3)cc2)cc1Cl | 79.5%
OCc1cc(CN2CCCCC2)c(O)c2ncccc12 | 33.2%
CC(=Nc1ccc(N(C)C)cc1)c1ccccc1 | 26.1%
CCCCN(CC)CCCCCCCCCCN1CCCc2cc(OC)ccc21 | -54% (active)
O=C(N/N=C\c1cc(Br)cc(Br)c1O)N/N=C/c1cc(Br)cc(Br)c1O | 8.67% (active)
CC(C)Cc1cc(CNC(=O)C2[C@H]3CN(C(=O)c4ccccc4)C[C@@H]23)nn1-c1ccccc1 (stereo not given in full) | 94.2%
O=C(Nc1cc(-c2ccccc2)[nH]n1)c1ccc(Cl)cc1 | 42.1%

Compound | growth
O=c1oc2ccc(F)cc2c(=O)n1-c1ccc(Cl)cc1F | -45.3% (active)
CCCCc1ccc(N=Nc2ccc(OCC[N+](C)(C)C)cc2)cc1 | 25.2%
O=C(Nc1ccc2ccccc2c1)c1cc2ccccc2cc1O | 79.7%
Clc1ccc2[nH]cc(-c3cncn3CCc3ccccc3)c2c1 | 45.1%
CCCCC(=O)OC1CCCCC1C (stereo not given) | 117%
CCOc1ccc(C(C)=O)cc1NC(=O)c1cccc(-c2nnn(CC)n2)c1 | 7.31% (active)
COc1cccc(/C=C/C(=O)/C=C(/C=C/c2cccc(OC)c2OC)OB(F)F)c1OC | 26.1%
CCCCCCCCCCCCCCCc1ccc(C(=O)C[n+]2ccccc2)cc1 | -69.3% (active)
O=[N+]([O-])c1ccc(N=Nc2c(Cl)cc(O)cc2Cl)cc1 | -31.9% (active)
Cc1nc2sc(C(=O)Nc3cccc4ccccc34)c(N)c2cc1C(=O)/C=C/c1ccccc1 | 4.48% (active)
NS(=O)(=O)c1cc(Br)c2c(c1)S(=O)(=O)NCN2 | 71.2%
COc1cc(/C=C2\CCC/C(=C\c3ccc(OCC4CO4)c(OC)c3)C2=O)ccc1OCC1CO1 (stereo not given) | -3.96% (active)
CC(=O)n1cc([C@H]2CC[C@H](c3cn(C(C)=O)c4ccccc34)c3c2[nH]c2ccccc32)c2ccccc21 | 111%
COc1cc(N)c2ncccc2c1Cl | 85.6%
ClC1=C(Cl)C(Cl)=C(Cl)C1=Cc1ccccc1 | -8.87% (active)
COc1ccc(Cl)cc1Nc1nc(C(F)(F)F)ccc1C(=O)N/N=C/c1ccccc1Cl | -11.3% (active)
COC(OC)C1(c2ccccc2)NC(=O)NC1=O (stereo not given) | 122%
CCOC(=O)/C(=C(/C)NCC(C)C)c1cc(O)c(O)c2c(C)cc(=O)[nH]c12 | -6.69% (active)
O=C(NCC(c1ccsc1)N1CCCCCC1)c1ccc(C(F)(F)F)cc1 (stereo not given) | 97.5%
OCCS | 98.4%
